Values joined by “and” are separate entries in the source; they are usually repeats but may differ in a detail not shown here. Equal values may be shown once. Records with an inconclusive call do not appear. Values without a mark were called inactive. Active and inactive are the calls of the source. Calls follow the shape of the dose curve; as a rule, active = well fitted inhibition curve with a large enough effect; inconclusive = small, poorly fitted or top-dose-only effect; inactive = flat fitted curve, though single readings scatter.
These molecules were tested against Ubiquitin carboxyl-terminal hydrolase 2 (Homo sapiens) (UniProt O75604) (assay: qHTS for Inhibitors of Ubiquitin-specific Protease USP2a Using CHOP2 as the Reporter: K484 Substrate (AID 652173;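 also: cleavage of internally quenched K48 di-ubiquitin substrate measured as rising fluorescence over time; nearly all actives have a fitted effect of over 70% in size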; also: potency is read from the fitted curve at half-maximal effect)). Conditions: USP2 cleavage of DiUb K48 IQF substrate, fluorescence; series mostly up to 57.5 µM; activity change, negative = inhibition: at the top concentration.
Method in brief: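 USP2 (dispensed at 5 nM) was pinned with compounds, then DiUb K48 internally quenched fluorescent substrate (dispensed at 100 nM) was added. The buffer was 20 mM Tris pH 8, 2 mM beta-mercaptoethanol and 0.05% CHAPS. Cleavage was read kinetically as rising fluorescence, Ex 525/Em 598.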

Sequence of Ubiquitin carboxyl-terminal hydrolase 2 (Homo sapiens) (O75604 whole entry, looked up): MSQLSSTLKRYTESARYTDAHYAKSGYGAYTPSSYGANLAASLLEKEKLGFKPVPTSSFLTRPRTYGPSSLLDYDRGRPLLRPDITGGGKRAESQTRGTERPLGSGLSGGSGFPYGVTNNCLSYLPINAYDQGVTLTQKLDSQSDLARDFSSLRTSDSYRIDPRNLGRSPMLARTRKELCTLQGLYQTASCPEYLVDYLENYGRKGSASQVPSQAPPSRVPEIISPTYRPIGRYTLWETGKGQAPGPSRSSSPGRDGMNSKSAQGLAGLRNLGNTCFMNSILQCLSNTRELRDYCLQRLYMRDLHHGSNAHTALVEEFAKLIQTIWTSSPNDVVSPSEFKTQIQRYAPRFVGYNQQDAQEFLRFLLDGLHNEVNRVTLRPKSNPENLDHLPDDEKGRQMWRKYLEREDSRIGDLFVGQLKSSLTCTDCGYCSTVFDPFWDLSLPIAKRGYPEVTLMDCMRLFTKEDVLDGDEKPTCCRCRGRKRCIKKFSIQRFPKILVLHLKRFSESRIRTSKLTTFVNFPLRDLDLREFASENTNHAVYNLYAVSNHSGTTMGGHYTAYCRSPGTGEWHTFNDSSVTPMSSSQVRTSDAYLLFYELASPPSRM

Compound | Potency | activity change, negative = inhibition
Cc1ccc(-c2cc(C(=O)Nc3ccc(-c4nn[nH]n4)cc3)c3ccccc3n2)cc1C | 4.85 µM (active) | –
Cc1ccc(S(=O)(=O)Nc2cc(F)c(F)cc2C(=O)Nc2nc(-c3ccccc3)cs2)cc1 | 0.863 µM (active) | –
Cc1ccc(S(=O)(=O)Nc2ccccc2C(=O)Nc2nc(-c3ccccc3)c(Br)s2)cc1 | 1.22 µM (active) | –
COc1ccc(OC)c(C(=O)Nc2nc(-c3ccccc3)cs2)c1 | 7.69 µM (active) | –
Cc1ccc(S(=O)(=O)Nc2cccnc2C(=O)Nc2nc(-c3ccccc3)cs2)cc1 | 1.37 µM (active) | –
Cc1ccc(S(=O)(=O)Nc2cc(C)ccc2C(=O)Nc2nc(-c3ccccc3)cs2)cc1 | 1.53 µM (active) | –
Cc1ccc(S(=O)(=O)Nc2cnccc2C(=O)Nc2nc(C3CCC3)cs2)cc1 | 17.2 µM (active) | –
Cc1ccc(S(=O)(=O)Nc2ccccc2C(=O)Nc2nccs2)cc1 | 24.3 µM (active) | –
Cc1ccc(S(=O)(=O)Nc2cnccc2C(=O)Nc2ccncc2)cc1 | – | -17.7%
Cc1ccc(S(=O)(=O)Nc2cnccc2C(=O)Nc2ccc(-c3nc4ccccc4[nH]3)cc2)cc1 | 2.17 µM (active) | –
COc1ccccc1NC(=O)c1cc(-c2ccc(C)c(C)c2)nc2ccccc12 | 10.9 µM (active) | –
COc1ccc(NS(=O)(=O)c2ccc(C)cc2)c(C(=O)Nc2nc(-c3ccccc3)cs2)c1 | 2.73 µM (active) | –
Cc1ccc(S(=O)(=O)Nc2cnccc2C(=O)Nc2nc(-c3ccc(Cl)c(Cl)c3)cs2)cc1 | 3.06 µM (active) | –
Cc1ccc(-c2cc(C(=O)Nc3cccc4ccccc34)c3ccccc3n2)cc1C | 17.2 µM (active) | –
Cc1ccc(-c2cc(C(=O)Nc3ccccc3Cl)c3ccccc3n2)cc1C | 13.7 µM (active) | –
O=C(Nc1ccc(S(=O)(=O)Nc2nccs2)cc1)c1ccncc1 | – | -19.6%
Cc1ccc(S(=O)(=O)Nc2ccccc2C(=O)Nc2ccc(-c3ccccc3)nn2)cc1 | 3.85 µM (active) | –
O=C(Nc1ccc([S+](=O)([O-])Nc2nccs2)cc1)C1CCNCC1 | – | -14.1%
Cc1ccc(-c2cc(C(=O)Nc3ccc(-c4noc(=O)[nH]4)cc3)c3ccccc3n2)cc1C | 4.32 µM (active) | –

Compound | Potency | activity change, negative = inhibition
O=c1[nH]c(CN2CCOCC2)nc2sc3c(c12)CCCC3 | – | -5.01%
CC1(C)CC(C(=O)Nc2ccc([S+](=O)([O-])Nc3nccs3)cc2)C1 | – | -3.19%
Cc1ccc(S(=O)(=O)Nc2ccncc2C(=O)Nc2nc(-c3ccccc3)cs2)cc1 | 4.85 µM (active) | –
Cc1ccc(S(=O)(=O)Nc2cc(Br)ccc2C(=O)Nc2nc(-c3ccccc3)cs2)cc1 | 1.09 µM (active) | –
CCC1CCC(C(=O)Nc2ccc(S(=O)(=O)Nc3nccs3)cc2)CC1 (configuration not stated) | 27.3 µM (active) | –
Cc1ccc(-c2cc(C(=O)Nc3ncco3)c3ccccc3n2)cc1C | 3.06 µM (active) | –
Cc1noc(C)c1S(=O)(=O)Nc1cnccc1C(=O)Nc1nc(-c2ccccc2)cs1 | 6.85 µM (active) | –
Cc1ccc(-c2cc(C(=O)NCC[S+](=O)([O-])O)c3ccccc3n2)cc1C | – | -14.5%
COc1cc(NS(=O)(=O)c2ccc(C)cc2)c(C(=O)Nc2nc(-c3ccccc3)cs2)cc1OC | 2.17 µM (active) | –
O=C(Nc1nc(-c2ccccc2)cs1)c1ccccc1 | 24.3 µM (active) | –
Cc1ccc(S(=O)(=O)Nc2ccc(Cl)cc2C(=O)Nc2nc(-c3ccccc3)cs2)cc1 | 1.09 µM (active) and 1.72 µM (active) | –
CCCCC(=O)N1CCC(C(=O)Nc2ccc([S+](=O)([O-])Nc3nccs3)cc2)CC1 | – | -5.77%
Cc1ccc(S(=O)(=O)Nc2cccc(C(=O)Nc3nc(-c4ccccc4)cs3)c2Cl)cc1 | 3.43 µM (active) | –
Cc1ccc(-c2cc(C(=O)Nc3ccc(S(=O)(=O)NCc4nccs4)cc3)c3ccccc3n2)cc1C | 3.43 µM (active) | –
COc1ccc(C(=O)Nc2nc(-c3ccccc3)cs2)cc1NS(=O)(=O)c1ccc(C)cc1 | 3.06 µM (active) | –
Cc1ccc(-c2cc(C(=O)Nc3nc4ccccc4s3)c3ccccc3n2)cc1C | 21.7 µM (active) | –
Cc1ccc(S(=O)(=O)Nc2ccccc2C(=O)Nc2cccc(-c3ccccc3)c2)cc1 | 2.17 µM (active) | –
O=C(Cc1ccc2ccccc2c1)Nc1ccc(S(=O)(=O)Nc2nccs2)cc1 | 12.2 µM (active) | –
Cc1ccc(-c2cc(C(=O)N(C)c3ccccc3)c3ccccc3n2)cc1C | 21.7 µM (active) | –

These molecules were tested against Calcium and integrin-binding protein 1 (Homo sapiens) (UniProt Q99828) (assay: Primary qHTS for Identification of Calcium Integrin Binding Protein 1 (CIB1) Competitor (AID 1508620;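 also: GST tagged CIB1 binding a fluorescein labelled alphaIIb integrin peptide tracer; top concentration of the series differs between compounds; % is scaled to controls: 0 for no effect and ±100 for the full control effect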)). Conditions: CIB1-GST / FITC-alphaIIb peptide fluorescence polarization; series mostly up to 114 µM; activity change, negative = inhibition: at the top concentration.
Method in brief: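 Fluorescence polarization competition: CIB1-GST (1 uM final) preincubated with compound 15 min at room temperature, then FITC-labeled alphaIIb peptide (100 nM final) added for another 15 min. Polarization read at Ex 480/Em 540.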

Sequence of Calcium and integrin-binding protein 1 (Homo sapiens) (Q99828 whole entry, looked up): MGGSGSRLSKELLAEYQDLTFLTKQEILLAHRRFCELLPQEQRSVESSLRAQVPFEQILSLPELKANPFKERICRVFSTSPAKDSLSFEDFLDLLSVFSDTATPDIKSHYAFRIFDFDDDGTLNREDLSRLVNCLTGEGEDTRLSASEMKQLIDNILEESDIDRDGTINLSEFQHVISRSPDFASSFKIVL

Compound | activity change, negative = inhibition | Potency
Cc1ccc(-c2cc(C(=O)Nc3ccc(-c4nn[nH]n4)cc3)c3ccccc3n2)cc1C | -8.12% | –
Cc1ccc(S(=O)(=O)Nc2cc(F)c(F)cc2C(=O)Nc2nc(-c3ccccc3)cs2)cc1 | -3.7% | –
Cc1ccc(S(=O)(=O)Nc2ccccc2C(=O)Nc2nc(-c3ccccc3)c(Br)s2)cc1 | 4.77% | –
COc1ccc(OC)c(C(=O)Nc2nc(-c3ccccc3)cs2)c1 | 0.477% | –
Cc1ccc(S(=O)(=O)Nc2cccnc2C(=O)Nc2nc(-c3ccccc3)cs2)cc1 | -10.6% | –
Cc1ccc(S(=O)(=O)Nc2cc(C)ccc2C(=O)Nc2nc(-c3ccccc3)cs2)cc1 | -3.04% | –
Cc1ccc(S(=O)(=O)Nc2cnccc2C(=O)Nc2nc(C3CCC3)cs2)cc1 | -24.7% | –
Cc1ccc(S(=O)(=O)Nc2ccccc2C(=O)Nc2nccs2)cc1 | -13.6% | –
Cc1ccc(S(=O)(=O)Nc2cnccc2C(=O)Nc2ccncc2)cc1 | -0.724% | –
Cc1ccc(S(=O)(=O)Nc2cnccc2C(=O)Nc2ccc(-c3nc4ccccc4[nH]3)cc2)cc1 | 2.83% | –
COc1ccccc1NC(=O)c1cc(-c2ccc(C)c(C)c2)nc2ccccc12 | 8.2% | –
COc1ccc(NS(=O)(=O)c2ccc(C)cc2)c(C(=O)Nc2nc(-c3ccccc3)cs2)c1 | 0.218% | –
Cc1ccc(S(=O)(=O)Nc2cnccc2C(=O)Nc2nc(-c3ccc(Cl)c(Cl)c3)cs2)cc1 | -15% | –
Cc1ccc(-c2cc(C(=O)Nc3cccc4ccccc34)c3ccccc3n2)cc1C | 8.81% | –
Cc1ccc(-c2cc(C(=O)Nc3ccccc3Cl)c3ccccc3n2)cc1C | 5.22% | –
O=C(Nc1ccc(S(=O)(=O)Nc2nccs2)cc1)c1ccncc1 | 3.2% | –
Cc1ccc(S(=O)(=O)Nc2ccccc2C(=O)Nc2ccc(-c3ccccc3)nn2)cc1 | -20.3% | –
O=C(Nc1ccc([S+](=O)([O-])Nc2nccs2)cc1)C1CCNCC1 | 0.0583% | –
Cc1ccc(-c2cc(C(=O)Nc3ccc(-c4noc(=O)[nH]4)cc3)c3ccccc3n2)cc1C | 56.5% | –
O=c1[nH]c(CN2CCOCC2)nc2sc3c(c12)CCCC3 | 1.81% | –

Compound | activity change, negative = inhibition | Potency
CC1(C)CC(C(=O)Nc2ccc([S+](=O)([O-])Nc3nccs3)cc2)C1 | -2.89% | –
Cc1ccc(S(=O)(=O)Nc2ccncc2C(=O)Nc2nc(-c3ccccc3)cs2)cc1 | -5.51% | –
Cc1ccc(S(=O)(=O)Nc2cc(Br)ccc2C(=O)Nc2nc(-c3ccccc3)cs2)cc1 | -10.9% | –
CCC1CCC(C(=O)Nc2ccc(S(=O)(=O)Nc3nccs3)cc2)CC1 (configuration not stated) | -4.65% | –
Cc1ccc(-c2cc(C(=O)Nc3ncco3)c3ccccc3n2)cc1C | -13.5% | –
Cc1noc(C)c1S(=O)(=O)Nc1cnccc1C(=O)Nc1nc(-c2ccccc2)cs1 | -28.8% | –
Cc1ccc(-c2cc(C(=O)NCC[S+](=O)([O-])O)c3ccccc3n2)cc1C | -3.28% | –
COc1cc(NS(=O)(=O)c2ccc(C)cc2)c(C(=O)Nc2nc(-c3ccccc3)cs2)cc1OC | -19.6% | –
O=C(Nc1nc(-c2ccccc2)cs1)c1ccccc1 | 2.94% | –
O=C(Nc1nc(-c2ccccc2)cs1)c1ccccc1-n1cnnn1 | 2.3% | –
Cc1ccc(S(=O)(=O)Nc2ccc(Cl)cc2C(=O)Nc2nc(-c3ccccc3)cs2)cc1 | – | inactive
CCCCC(=O)N1CCC(C(=O)Nc2ccc([S+](=O)([O-])Nc3nccs3)cc2)CC1 | -2.69% | –
Cc1ccc(S(=O)(=O)Nc2cccc(C(=O)Nc3nc(-c4ccccc4)cs3)c2Cl)cc1 | 10.8% | –
Cc1ccc(-c2cc(C(=O)Nc3ccc(S(=O)(=O)NCc4nccs4)cc3)c3ccccc3n2)cc1C | 6.12% | –
COc1ccc(C(=O)Nc2nc(-c3ccccc3)cs2)cc1NS(=O)(=O)c1ccc(C)cc1 | 0.207% | –
Cc1ccc(-c2cc(C(=O)Nc3nc4ccccc4s3)c3ccccc3n2)cc1C | -1.61% | –
Cc1ccc(S(=O)(=O)Nc2ccccc2C(=O)Nc2cccc(-c3ccccc3)c2)cc1 | -0.745% | –
O=C(Cc1ccc2ccccc2c1)Nc1ccc(S(=O)(=O)Nc2nccs2)cc1 | -10.3% | –
Cc1ccc(-c2cc(C(=O)N(C)c3ccccc3)c3ccccc3n2)cc1C | 2.32% | –
